From PubChem BioAssay (Tox21)
Several values for one entry are separate records, joined by “and”; a condition that tells them apart may be missing. Identical values can stand only once. Unmarked numbers belong to inactive results. Records with an inconclusive call do not appear. Entries that show only a call come without a potency. Activity calls are given as the source filed them. Unless noted, calls come from the whole dose curve; as a rule, active = well fitted curve in the direction sought with a large enough effect in the repeat runs; inconclusive = weak or mixed curves; inactive = no such curve, though single readings can be large; an effect the other way counts as inactive or inconclusive.

Legend:
[1] = qHTS assay for small molecule disruptors of the mitochondrial membrane potential (AID 720635); note: potency is the fitted concentration of half-maximal effect
How it was run: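 Mitochondrial membrane potential tracked with Mito-MPS dye, red aggregates (ex 540/em 590 nm) against green monomers (ex 490/em 535 nm). Compound treatment 1 hr at 37C, dye 30 min in HepG2.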

[2] = qHTS assay to test for compound auto fluorescence at 535 nm (green) in HepG2 cells (AID 720675)
[3] = qHTS assay to test for compound auto fluorescence at 460 nm (blue) in HEK293 cells (AID 720678)
How it was run: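 Measured: blue fluorescence (Ex 405/Em 460 nm) of compound-treated HEK293 cells, incubated overnight at 37C with 5% CO2 and scaled to triamterene equivalents.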

[4] = qHTS assay to test for compound auto fluorescence at 590 nm (red) in HEK293 cells (AID 720679)
How it was run: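 Using HEK293 cells at 2,000 per well, the screen added 23 nL of each compound after cell attachment and incubated overnight (37C, 5% CO2). The plate reader then captured red-label fluorescence, Ex/Em 540/590nm.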

[5] = qHTS assay to test for compound auto fluorescence at 535 nm (green) in HEK293 cells (AID 720680)
[6] = qHTS assay to test for compound auto fluorescence at 460 nm (blue) in HEK293 cell free culture (AID 720681)
How it was run: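 Blue fluorescence (Ex 405/Em 460 nm, triamterene-equivalent) was read immediately after pin transfer of compound or DMSO into medium (DMEM, 10% FBS) without cells.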

[7] = qHTS assay to test for compound auto fluorescence at 590 nm (red) in HEK293 cell free culture (AID 720683)
How it was run: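 Red-channel autofluorescence of compounds in culture medium (DMEM, 10% FBS), no cells, measured at 540/590 nm. Rose Bengal sodium is the reference fluorophore for equivalence.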

[8] = qHTS assay to test for compound auto fluorescence at 590 nm (red) in HepG2 cell free culture (AID 720684)
How it was run: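 Plate contents were MEM with 10% FBS plus test compound or DMSO, no cells. Fluorescence was recorded with 540 nm excitation and 590 nm emission.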

[9] = qHTS assay to test for compound auto fluorescence at 460 nm (blue) in HepG2 cell free culture (AID 720685)
How it was run: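 Compound (23 nL) or DMSO pinned into cell-free MEM with 10% FBS; blue fluorescence read at 405/460 nm excitation/emission, expressed as auto-fluorescence equivalency to triamterene.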

[10] = qHTS assay to test for compound auto fluorescence at 535 nm (green) in HepG2 cell free culture (AID 720686)
[11] = qHTS assay to test for compound auto fluorescence at 460 nm (blue) in HepG2 cells (AID 720687)
How it was run: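 Blue-channel autofluorescence (Ex/Em 405/460 nm, triamterene-equivalent) was measured after 1 hr compound exposure at 37 C, 5% CO2. Cells were HepG2, plated overnight at 37 C in MEM plus 10% FBS.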

[12] = qHTS assay to identify small molecule antagonists of the thyroid receptor (TR) signaling pathway (AID 743065); note: nearly all actives have a fitted effect of over 55% in size
How it was run: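 Antagonism measured as loss of luciferase signal in GH3 cells stably carrying a TRE-luciferase reporter, co-treated with compound and T3 (1 nM final) for 23.5 h at 37 C. Viability was read in the same well by CellTiter-Fluor.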

[13] = system: thyroid hormone receptor (rat, GH3 cells); assay: qHTS assay to identify small molecule agonists of the thyroid receptor (TR) signaling pathway (AID 743066; calls by dose curve)
Aromatase (Homo sapiens) = Aromatase (Homo sapiens) (UniProt P11511); assay: qHTS assay to identify aromatase inhibitors (AID 743083); note: nearly all actives have a fitted effect of over 55% in size; note: potency is the fitted concentration of half-maximal effect
[14] = qHTS RealTime-Glo MT Cell Viability Assay in HEK293 cells - 0 hour (AID 1224880); note: top concentration of the series differs between compounds; nearly all actives have a fitted effect of over 45% in size
How it was run: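 Tox21 screen in HEK293 using RealTime-Glo MT chemistry, with cells and reagent co-dispensed. Luminescence proportional to viable cell number was captured at intervals during 40 h compound exposure at 37 C.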

[15] = qHTS assay to identify small molecule HDAC inhibitors (AID 1259364);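 note: wild-type HCT-116 cells with endogenous class I/II HDAC activity; top concentration of the series differs between compounds; nearly all actives have a fitted effect of over 45% in size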
How it was run: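 Relative class I and II HDAC activity is taken from the luminogenic signal in HCT-116 cells, with compound exposure 2 hr and reagent development 30 min at room temperature.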

[16] = qHTS assay to identify small molecule antagonists of the progesterone receptor (PR) signaling pathway - cell viability counter screen (AID 1346798); note: nearly all actives have a fitted effect of over 50% in size
How it was run: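 Cytotoxicity read as CellTiter-Glo luminescence (30 min, room temperature) in the same wells as the beta-lactamase readout. HEK293T PR-UAS-bla cells in charcoal-stripped 2% FBS received compound and R5020, then 16 h at 37C, 5% CO2.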

[17] = qHTS assay for small molecule agonists of the p53 signaling pathway (AID 651631; calls by dose curve; note: nearly all actives have a fitted effect of over 15% in size)
How it was run: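 Readout was fluorescence from the LiveBLAzer FRET substrate, applied for 2 h at room temperature after 16 h compound exposure at 37 °C. Cells were the p53RE-bla HCT-116 line, with beta-lactamase driven by p53 response elements.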

[18] = target: Aryl hydrocarbon receptor (Homo sapiens) (UniProt P35869); assay: qHTS assay to identify small molecule that activate the aryl hydrocarbon receptor (AhR) signaling pathway (AID 743085);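 note: HG2L7.5c1 human HepG2 liver cells with stably integrated DRE-driven firefly reporter; nearly all actives have a fitted effect of over 15% in size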
How it was run: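 Luminescence (ONE-Glo) from a dioxin-responsive-element luciferase reporter in HG2L7.5c1 HepG2 cells after 24 hr compound exposure at 37C; viability measured by CellTiter-Fluor fluorescence beforehand.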

[19] = qHTS assay to identify small molecule agonists of the estrogen related receptor signaling pathway with the pleiotropic PPARgamma coactivator (PGC) from Tox21 10K library (AID 1224842); note: nearly all actives have a fitted effect of over 15% in size
How it was run: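 Luminescence from One-Glo (30 min, room temperature) measured after PGC/ERR cells had 18 h at 37 C with pinned compound (23 nL in DMSO). Cells had been seeded at 2,000 per well and pre-incubated 6 h.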

[20] = qHTS assay to identify small molecule agonists of H2AX (AID 1224845; active = well fitted activation curve with a large enough effect in the signal ratio in the repeat runs, not every such curve was filed as active; the % refers to the signal ratio)
How it was run: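 Phospho-H2AX Ser139 measured by HTRF (ex 320 nm; em 665 and 620 nm) after 24 hr antibody incubation. Compounds, 15 concentrations, 0.76% DMSO, were applied to CHO-K1 cells for 3hr at 37C before lysis.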

[21] = qHTS assay to identify small molecule agonists of the estrogen related receptor (ERR) signaling pathway from Tox21 library (AID 1224849; calls by dose curve; note: nearly all actives have a fitted effect of over 15% in size); settings: ERR reporter cell line, ONE-Glo luciferase, 18 h; at 92.4 µM (top of the series) unless noted
How it was run: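 Six hours post-seeding at 37 C/5% CO2, ERR cells receive DMSO-solubilised compounds; after 18 h at 37 C, ONE-Glo reagent is applied and luminescence recorded.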

[22] = Caspase-3/7 induction in HepG2 cells by small molecules, qHTS assay (AID 1346978); note: nearly all actives have a fitted effect of over 15% in size
How it was run: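 Caspase-3/7 induction was measured by Caspase-Glo 3/7 luminescence (30 min, room temperature) after a 17 hr compound exposure of wild-type HepG2 cells seeded at 2,000 per well and pre-incubated 5 hr.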

[23] = target: Acetylcholinesterase (Homo sapiens) (UniProt P22303); assay: Acetylcholinesterase (AChE) small molecule antagonists: colormetric cell-based qHTS assay (AID 1347395; calls by dose curve; note: nearly all actives have a fitted effect of over 30% in size)
How it was run: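 Colorimetric readout: DTNB quantifies thiocholine from acetylthiocholine hydrolysed by endogenous AChE of SH-SY5Y cells (2,000/well, plated overnight). Compound pretreatment 30 min, substrate incubation 90 min, both 37 C.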

[24] = target: Acetylcholinesterase (Homo sapiens) (UniProt P22303); assay: Acetylcholinesterase (AChE) small molecule antagonists: enzyme-based qHTS assay (AID 1347397; calls by dose curve; note: nearly all actives have a fitted effect of over 55% in size); settings: Potency: AChE enzyme activity inhibition; outcome: AChE enzyme activity inhibition
How it was run: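 Absorbance-based detection of thiocholine with DTNB served as the read-out. Recombinant human AChE was exposed to compound for 30 min at RT before a 10 min RT incubation with acetylthiocholine.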

[25] = target: Acetylcholinesterase (Homo sapiens) (UniProt P22303); assay: Acetylcholinesterase (AChE) small molecule antagonists: fluorescence cell-based qHTS assay (AID 1347398; calls by dose curve; note: nearly all actives have a fitted effect of over 50% in size); settings: Potency: AChE activity; outcome: AChE activity
How it was run: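 Fluorimetric cell-based assay: intact SH-SY5Y cells, 30 min compound preincubation at 37 C, acetylthiocholine substrate with thiol probe Thiolite Green, 40 min RT development, fluorescence 490/520 nm.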

[26] = target: Acetylcholinesterase (Homo sapiens) (UniProt P22303); assay: Acetylcholinesterase (AChE) small molecule antagonists: enzyme-based qHTS assay with human liver microsomes (AID 1347399; calls by dose curve; note: nearly all actives have a fitted effect of over 60% in size); settings: Potency: qHTS inhibition; outcome: qHTS inhibition
How it was run: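 Recombinant human AChE (50 mU/mL in the enzyme mix) and human liver microsomes (0.25 mg/mL final) were preincubated with compound and NADPH (0.25 mg/mL final) for 30 min at 37 C. Acetylthiocholine/DTNB was then added; thiocholine was read colorimetrically after 10 min at room temperature.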

[27] = qHTS assay to identify small molecule antagonists of the estrogen related receptor signaling pathway with the pleiotropic PPARgamma coactivator (PGC) from Tox21 10K library (AID 1224841; call rule not given here; note: actives are mostly falling curves and most rising ones were filed inactive; nearly all actives have a fitted effect of over 50% in size)
How it was run: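 Each well held 2,000 PGC/ERR cells, pre-incubated six hours (37 C, 5% CO2). Test substances in DMSO were added by pin tool and left for 18 h at 37 C before luciferase detection by One-Glo.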

[28] = qHTS assay to identify small molecule antagonists of the estrogen related receptor (ERR) signaling pathway from Tox21 library (AID 1224848); note: nearly all actives have a fitted effect of over 50% in size
How it was run: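 Reading was by luminescence 30 min after ONE-Glo addition. Before that, ERR cells at 2,000 per well had rested 6 h at 37 C/5% CO2 and then received pin-tooled compounds in DMSO for 18 h at 37 C.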

Sequence of Aromatase (Homo sapiens) (P11511 whole entry, looked up): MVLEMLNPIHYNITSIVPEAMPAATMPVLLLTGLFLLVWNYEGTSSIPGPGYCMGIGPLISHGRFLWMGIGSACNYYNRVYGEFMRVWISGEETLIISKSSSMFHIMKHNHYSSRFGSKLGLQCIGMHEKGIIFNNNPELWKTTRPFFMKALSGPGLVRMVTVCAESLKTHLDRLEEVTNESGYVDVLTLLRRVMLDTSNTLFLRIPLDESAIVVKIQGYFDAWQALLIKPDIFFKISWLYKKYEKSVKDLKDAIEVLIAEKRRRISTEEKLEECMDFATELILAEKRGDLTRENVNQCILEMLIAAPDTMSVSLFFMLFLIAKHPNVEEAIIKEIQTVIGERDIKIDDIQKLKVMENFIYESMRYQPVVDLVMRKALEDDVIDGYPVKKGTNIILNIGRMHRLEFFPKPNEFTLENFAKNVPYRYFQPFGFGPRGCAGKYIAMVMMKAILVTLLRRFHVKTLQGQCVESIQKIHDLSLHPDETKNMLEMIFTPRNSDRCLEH
Sequence of Acetylcholinesterase (Homo sapiens) (P22303 whole entry, looked up): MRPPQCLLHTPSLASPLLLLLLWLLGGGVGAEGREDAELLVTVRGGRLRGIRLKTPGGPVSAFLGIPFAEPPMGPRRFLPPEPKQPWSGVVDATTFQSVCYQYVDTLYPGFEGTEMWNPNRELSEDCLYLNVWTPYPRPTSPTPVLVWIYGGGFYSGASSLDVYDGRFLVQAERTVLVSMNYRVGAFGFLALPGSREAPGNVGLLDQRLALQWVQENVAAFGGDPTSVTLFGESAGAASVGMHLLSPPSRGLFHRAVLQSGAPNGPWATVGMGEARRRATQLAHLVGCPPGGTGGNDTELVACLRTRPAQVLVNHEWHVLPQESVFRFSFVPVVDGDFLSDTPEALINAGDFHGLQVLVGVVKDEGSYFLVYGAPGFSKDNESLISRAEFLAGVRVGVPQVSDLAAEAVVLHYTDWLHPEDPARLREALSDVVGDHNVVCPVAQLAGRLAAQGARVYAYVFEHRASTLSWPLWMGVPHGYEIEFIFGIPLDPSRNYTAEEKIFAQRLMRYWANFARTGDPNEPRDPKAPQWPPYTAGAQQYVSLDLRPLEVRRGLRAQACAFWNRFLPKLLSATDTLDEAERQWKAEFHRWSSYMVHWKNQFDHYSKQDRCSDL
Sequence of Aryl hydrocarbon receptor (Homo sapiens) (P35869 whole entry, looked up): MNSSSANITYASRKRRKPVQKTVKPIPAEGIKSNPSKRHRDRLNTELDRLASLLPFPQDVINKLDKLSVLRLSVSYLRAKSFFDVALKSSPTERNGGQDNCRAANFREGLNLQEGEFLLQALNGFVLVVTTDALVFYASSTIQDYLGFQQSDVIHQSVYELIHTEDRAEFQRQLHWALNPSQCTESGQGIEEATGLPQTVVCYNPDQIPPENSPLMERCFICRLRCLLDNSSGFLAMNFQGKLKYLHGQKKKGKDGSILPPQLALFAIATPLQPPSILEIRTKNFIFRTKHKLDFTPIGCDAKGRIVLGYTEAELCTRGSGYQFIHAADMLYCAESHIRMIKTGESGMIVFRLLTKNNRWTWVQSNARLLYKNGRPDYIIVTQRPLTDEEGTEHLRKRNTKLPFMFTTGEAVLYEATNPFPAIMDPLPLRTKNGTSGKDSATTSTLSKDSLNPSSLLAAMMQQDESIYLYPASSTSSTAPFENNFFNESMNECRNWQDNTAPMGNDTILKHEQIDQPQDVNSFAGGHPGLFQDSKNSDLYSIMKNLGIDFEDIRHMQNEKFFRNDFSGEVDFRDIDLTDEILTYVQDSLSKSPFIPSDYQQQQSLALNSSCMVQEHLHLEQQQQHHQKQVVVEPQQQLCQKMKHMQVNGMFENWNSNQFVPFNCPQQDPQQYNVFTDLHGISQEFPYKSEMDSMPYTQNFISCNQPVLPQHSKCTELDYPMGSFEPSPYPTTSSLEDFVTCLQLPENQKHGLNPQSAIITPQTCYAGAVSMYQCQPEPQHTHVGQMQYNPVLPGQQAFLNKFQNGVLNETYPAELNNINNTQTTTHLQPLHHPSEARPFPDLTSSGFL

In the case of `Oc1c(Cl)cc(Cl)cc1Cl`, the Potency [1] is reported as 17 µM (active) and 48.6 µM (active), the Potency [2] is reported as “inactive” and the Potency [3] is reported as “inactive”. For the same molecule, the outcome [4] was “inactive”, the Potency [5] was “inactive” and the Potency [6] was “inactive”. The outcome [7] was “inactive”, the outcome [8] was “inactive” and the Potency [9] was “inactive”. The Potency [10] was “inactive”, the Potency [11] was “inactive” and the Potency [12] was “inactive”. The Potency [13] was “inactive”, the Potency (Aromatase (Homo sapiens)) was “inactive” and the outcome [14] was “inactive”. The outcome [15] was “inactive” and the Potency [16] was “inactive”.

With `COc1ccccc1[N+](=O)[O-]` the Potency [17] was “inactive”, the Potency (Aromatase (Homo sapiens)) was “inactive” and the Potency [18] was “inactive”. The Potency [19] was “inactive”, the Potency [20] was “inactive” and the activity change, positive = activation [21] was 4.31%. The Potency [22] was “inactive”, the Potency [23] was “inactive” and the Potency [24] was “inactive”. The Potency [25] was “inactive” and the Potency [26] was “inactive”.

In the case of `CCCCCCCCCc1ccc(OCCOCCO)cc1`, the Potency (Aromatase (Homo sapiens)) is reported as 21.1 µM (active), the Potency [18] is reported as “inactive” and the Potency [20] is reported as “inactive”. The Potency [23] was “inactive”, the Potency [24] was “inactive” and the Potency [25] was “inactive”. The Potency [26] was “inactive”.

In the case of `CCC1C(=O)OCC1Cc1cncn1C` (stereo not drawn), the Potency [27] is reported as “inactive”, the Potency [19] is reported as “inactive” and the Potency [28] is reported as “inactive”. The activity change, positive = activation [21] was 4.65% [at 42.5 µM], the Potency [23] was “inactive” and the Potency [24] was “inactive”. For the same molecule, the Potency [25] was “inactive” and the Potency [26] was “inactive”.
